VCAM1 pot = enhances TNF alpha induced VCAM1 expression in HUVEC; HUVEC TNFa-stimulated VCAM-1 immunofluorescence, high-content imaging; scaled per plate to unstimulated/TNFa-only wells; activation, % at 2 µM; 93,000 tested, 0.19% active; AID 808;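 active = activation above the screen mean plus 3 SD, with well images confirming the hit on visual review, cut at about 28% in these data, passing the limit was not always enough; inconclusive = activation above that limit but images do not confirm it; inactive = activation not above that limit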;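 also: signal is the number of cytoplasmic VCAM-1 stained grains per positive cell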
VCAM1 pot confirm = potentiators of TNFa-induced VCAM1 expression, confirmation, imaging, HUVEC, triplicate retest. AID 1034. 230 tested, under 10 active. activation, % at 2 µM. HUVEC TNFa-stimulated VCAM-1 immunofluorescence imaging. shares compounds with VCAM1 pot;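 active = activation above 30% in triplicate retests at 2 µM, then confirmed by visual review of the well images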;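 also: scaled per plate between unstimulated and TNFa-stimulated DMSO control wells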
* hit, by the source's call; ? = inconclusive. The full list was thinned out, with hits kept by preference.

SMILES | VCAM1 pot | others
CCOC(=O)CNC(=O)c1cn(CC(C)C)c(=O)c2cc(OC)c(OC)cc12 | 55* | VCAM1 pot confirm=-13
COc1ccc2c(C)cc(SCC(=O)N3CCOCC3)nc2c1 | ? | VCAM1 pot confirm=-21
O=C(/C=C/NNC(=O)c1ccccc1)c1ccc(Br)cc1 | -8
COCCCn1c(SCC(=O)NCc2ccccc2)nc2ccccc2c1=O | -2
COc1ccc(C(=O)Nn2c(C)nnc2-n2nc(C)cc2C)cc1OC | 43* | VCAM1 pot confirm=-13
c1ccc(-c2nnc3ccc(N4CCC5(CC4)OCCO5)nn23)cc1 | -7
Cc1nnc(NC(=O)c2cccc(F)c2)s1 | 3
COc1cccc(CN2CCN(c3ncccn3)CC2)c1 | -9
O=C(N/N=C/c1cc2c(cc1Cl)OCO2)c1ccccn1 | 1
Cc1cccc(-c2noc(CCc3ccccc3)n2)c1 | 3
c1ccc(CSc2nnc(-c3ccncc3)o2)cc1 | 58* | VCAM1 pot confirm=-13
O=C(NCc1cccs1)c1nc2c(nnn2Cc2ccccc2Cl)c(=O)[nH]1 | -54
CCCN(CCC)C(=O)CSc1nc2ccccc2c(=O)n1C1CCCC1 | 63* | VCAM1 pot confirm=-8
C/C(=C1/SC(=S)N(CCC(=O)O)C1=O)c1ccc(O)cc1 | -24
O=C1CSC(c2ccccn2)N1c1ccccc1 (stereo not drawn) | 34* | VCAM1 pot confirm=-16
CCOC(=O)COc1ccc2c(c1)C(=O)CC1(CCCCC1)O2 | 3
Cn1c(SCC(=O)CC(=O)Nc2ccccc2)nnc1-c1ccc(O)cc1 | -8
CCN(C(=O)c1cccc(F)c1)c1ccccc1C | -9
COc1cccc2cc(C(=O)N3C(C)CCCC3C)c(=O)oc12 (stereo not drawn) | 6
CC(C)CN1C(=O)c2ccc(C(=O)Nc3nccs3)cc2C1=O | -24
CCOC(=O)c1ccc(Nc2c(CC)c(C)nc3ncnn23)cc1 | ? | VCAM1 pot confirm=-8
NC(=O)c1ccccc1N=Cc1ccccn1 | 40* | VCAM1 pot confirm=-13
O=C(CN(C(=O)Cn1nnc(-c2cccs2)n1)c1ccc2c(c1)OCCO2)NC1CCCCC1 | 56* | VCAM1 pot confirm=-18
COc1ccc(NC(=O)c2ccc(Cc3ccc(C)cc3)o2)cc1 | 26
CCCNC(=O)c1ccc(-c2nc3ccccc3s2)s1 | -8
SMILES | VCAM1 pot | others
O=C(NNC(=O)c1ccccc1-n1cccc1)c1ccc(Cl)c(Cl)c1 | -8
CN(C)S(=O)(=O)N(CCN1CCOCC1)Cc1ccccc1F | 45* | VCAM1 pot confirm=-8
O=C(NCc1ccco1)C1CC(=O)N(c2ccc(F)cc2)C1 (stereo not drawn) | -85
CCCc1nn(-c2ccccc2)c2c1C(c1cccs1)C(C#N)=C(N)O2 (stereo not drawn) | 8
COCCn1c(=S)[nH]c2ncccc2c1=O | ? | VCAM1 pot confirm=-14
CCCCCCNC(=O)CC(c1ccccc1)c1cc(Br)ccc1O (stereo not drawn) | 10
COc1ccc(NC(=O)CC2C(=O)N(c3ccc(OC)cc3)C(=O)N2CCN2CCN(C)CC2)cc1 (stereo not drawn) | 1
Cc1cccc(C)c1NC(=S)NN1CCN(C)CC1 | 0
COc1ccc(CNC(=O)CSc2nc(-c3ccccc3)cc(-c3cccs3)c2C#N)cc1 | 0
Cc1ccc(-n2ncc3c(NCCCN4CCOCC4)ncnc32)c(C)c1 | -6
Cc1ccc(S(=O)(=O)N2CCN(Cc3nc4ccccc4n3C)CC2)cc1 | 3
CCOC(=O)c1ccc(NC(=O)CC2SC(=NC)N(C)C2=O)cc1 (stereo not drawn) | -18
Cc1nn(C2CCS(=O)(=O)C2)c(Cl)c1/C=C/C(=O)OCC(=O)Nc1ccccc1OC(F)F (stereo not drawn) | -6
O=C(CSc1nnnn1-c1ccc2c(c1)OCO2)NCc1ccccc1 | 0
COC(=O)c1sccc1NC(=O)C1C2C=CC(C2)C1C(=O)O (stereo not drawn) | 29
Cc1ccccc1NC(=O)Cn1nc(C(F)(F)F)cc1C1CC1 | 54* | VCAM1 pot confirm=-9
CCOC(=O)Nc1ccc2c(CN3C(=O)NC(CC)(CC)C3=O)cc(=O)oc2c1 | -1
Cc1noc(C)c1C(=O)N1CCN(CCc2ccccc2)CC1 | -18
Cc1cc(C)nc(NS(=O)(=O)c2ccc(N/C=C3\CCCC3=O)cc2)n1 | -8
CCOC(=O)C(NC(C)=O)(Nc1ccc(S(=O)(=O)Nc2ccncn2)cc1)C(F)(F)F (stereo not drawn) | 0
Cc1sc(NC(=O)CSc2nnc(C(C)C)n2C)c(C#N)c1C | -3
COc1nc(OC)nc(N2CCC(C(=O)NC3CCCCCC3)CC2)n1 | 8
CCCCCCCCCCn1c2c(c(=N)c3c1CCC3)CCC2 | -87
COc1ccc(-c2nn(-c3ccccc3)cc2/C=N/NC(=O)c2ccc3c(c2)OCO3)cc1 | 0
CC(C)c1cc(C(=O)NCc2ccco2)no1 | -10
SMILES | VCAM1 pot | others
CCOc1ccccc1NC(=O)CSc1nnc(CNC(=O)COc2ccc(Cl)cc2)o1 | 6
Cc1ccc(-c2ccc(CCC(=O)O)n2NC(=O)c2ccco2)cc1 | 15
O=C(COC(=O)C1CC(=O)N(c2nc(-c3ccccc3)cs2)C1)c1ccccc1 (stereo not drawn) | 55* | VCAM1 pot confirm=-12
Cc1ncoc1C(=O)Nc1nccs1 | 4
Cn1c(CN2CCOCC2)nnc1SCC(=O)NC1CCCCC1 | ? | VCAM1 pot confirm=-17
COc1ccc(C(CNC(=O)c2ccc(OCC3CCCO3)cc2)N2CCOCC2)cc1 (stereo not drawn) | 2
O=C1CC(N2CCOCC2)C(=O)N1c1ccc2c(c1)OCO2 (stereo not drawn) | 11
CCOc1ccc(-c2nnc3sc(COc4ccc(C)cc4)nn23)cc1 | 40* | VCAM1 pot confirm=-17
O=C(CN1CCC(c2nc3ccccc3[nH]2)CC1)NCc1ccc2c(c1)OCO2 | 1
CCCC(=O)NCCCc1nc2ccccc2n1CCC | -4
CC(C)C[C@H](NC(=O)OC(C)(C)C)C(=O)N/N=C/c1ccc2nccnc2c1 | 0
N#Cc1sc2nc(N3CCCCC3)c3c(c2c1N)CCCC3 | 14
O=c1ccnc(S/C=C/c2ccccc2)[nH]1 | 3
Cc1cc(NC(=O)CSc2nc3ccccc3c(=O)n2C2CCCC2)no1 | -68
COc1ccc(NS(=O)(=O)c2ccc(C)c(C(=O)O)c2)cc1 | -7
COc1cc(O)c(C(C)=O)cc1OC | 14
COc1ccccc1-c1cc2ccccc2[nH]1 | 9
CCc1ccccc1NC(=O)c1nnn(CC(=O)Nc2cccc(C)c2C)c1N | -4
CCC(Sc1nc2sc(C(=O)OC)c(C)c2c(=O)n1N)C(=O)N(CC)CC (stereo not drawn) | 6
O=C1Nc2ccccc2C(=O)C1(Cl)Cc1ccccc1 (stereo not drawn) | -7
COC(=O)c1cc(OC)c(OC)cc1NC(=O)CCCCCN1C(=O)CCC1=O | -3
CCc1ccc(NC(=O)N(CCCN2CCOCC2)Cc2cccs2)cc1 | -3
COC(=O)C1=C(CSc2nc3c(cc2C#N)CN(C)CC3)OC(N)=C(C#N)C1c1ccccc1F (stereo not drawn) | -25
CCOC(=O)/C(=C\c1ccccc1)C(=O)c1cc(C(C)=O)c(Nc2ccccc2)s1 | 68* | VCAM1 pot confirm=-13
Cc1ccc(-c2nc(C#N)c(NCCN3CCCCC3)o2)cc1 | 44* | VCAM1 pot confirm=-17
SMILES | VCAM1 pot | others
O=C(CSc1nnc(Cc2cccs2)n1-c1ccccc1)NCc1ccc2c(c1)OCO2 | 15
COCCn1c(C)cc(C2=NNC(=Nc3ccccc3F)SC2)c1C | -3
CC(C)c1nc(SCC(=O)Nc2cccc(S(N)(=O)=O)c2)n[nH]1 | -6
CC(C)OC(=O)CSc1nnc(Cc2ccccc2)n1CC1CCCO1 (stereo not drawn) | 2
CCOc1cc(C(=O)NCC(C)CN(C)C)cc(OCC)c1OCC (stereo not drawn) | -12
Cc1ccc(NC(=O)COC(=O)c2ccn(C)n2)cc1 | ? | VCAM1 pot confirm=-18
O=C1c2ccccc2-c2nc3ccccc3nc21 | 2

High-throughput results as filed in PubChem BioAssay.
